Our source for the outcome and AC50 values is PubChem BioAssay (EPA / NIEHS).

In assay [1] the target is Bile acid receptor (Homo sapiens) (UniProt Q96RI1). The experiment in a line: OT_FXR_FXRSRC1_0480: Odyssey Thera (OT) 8-hour HEK293T Protein-Complementation Assay for Farnesoid X receptor/SRC-1 Co-activator (AID 2283383; active means hit-call score of the fitted dose curve at least 0.9, where 1 is the maximum). An outline of the steps: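 HEK293T cells expressing FXR and SRC-1 fused to reporter fragments were dosed with compound for 8 h; fluorescence from the reconstituted reporter marked co-activator recruitment. Gain of signal was fitted against the DMSO baseline.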
Sequence of Bile acid receptor (Homo sapiens) (Q96RI1 whole entry, looked up, the tested form may be a part): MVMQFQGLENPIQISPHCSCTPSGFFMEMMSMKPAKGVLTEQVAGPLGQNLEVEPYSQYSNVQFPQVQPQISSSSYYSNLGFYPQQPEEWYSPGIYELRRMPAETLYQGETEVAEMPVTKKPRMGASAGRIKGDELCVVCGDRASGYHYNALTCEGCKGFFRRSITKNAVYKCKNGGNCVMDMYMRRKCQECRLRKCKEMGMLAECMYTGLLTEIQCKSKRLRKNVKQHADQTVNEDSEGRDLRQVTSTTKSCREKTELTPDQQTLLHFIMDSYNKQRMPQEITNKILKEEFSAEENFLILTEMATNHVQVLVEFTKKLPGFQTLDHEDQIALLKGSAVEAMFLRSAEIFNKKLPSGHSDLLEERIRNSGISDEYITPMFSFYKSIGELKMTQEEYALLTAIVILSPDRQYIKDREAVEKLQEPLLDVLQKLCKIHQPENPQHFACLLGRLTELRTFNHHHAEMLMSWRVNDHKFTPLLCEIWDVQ

Assay [2] concerns Sodium/Iodide Symporter (NIS), SLC5A5 (gene 6528). The experiment in a line: CPHEA_Stoker_NIS_Inhibition_RAIU: CPHEA's Radioactive Iodide Uptake (RAIU) Assay for Sodium/Iodide Symporter (NIS) Inhibition, Stoker and Laws Labs (AID 2283841; active means hit-call score of the fitted dose curve at least 0.9, where 1 is the maximum). In short, it runs like this:
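Iodide uptake read as CPM of intracellular 125I (final 329 pM) after 2 h room-temperature exposure in HEPES-buffered HBSS, pH 7.4. Human NIS-expressing HEK293T cells; six concentrations 0.001–100 uM, 0.5% DMSO, normalised to DMSO wells.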

Assay [3] concerns TTR (gene 7276). Nature of the assay: CCTE_GLTED_hTTR_0.125uM: CCTE's human Transthyretin (hTTR) Inhibition Assay, with 0.125uM TTR, Great Lakes Toxicology and Ecology Division (GLTED) Lab (AID 2284431). In short, it runs like this:
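Cell-free displacement of the fluorescent probe ANSA from human TTR (0.125uM) after 2 h incubation with test chemical. Fluorescence read at 380 nm excitation/475 nm emission; loss of signal fitted relative to DMSO baseline.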

Assay [4] addresses human Phosphodiesterase 10 (PDE10), PDE10A (gene 10846) (UniProt Q9Y233). Nature of the assay: NVS_ENZ_hPDE10: NovaScreen (NVS) Enzymatic Assay for human Phosphodiesterase 10 (PDE10) (AID 2283195; active means hit-call score of the fitted dose curve at least 0.9, where 1 is the maximum). In short, it runs like this: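 Fluorescence/mobility-shift readout of PDE10A enzyme activity, taken 1 h post-dosing. Primary screen in duplicate at 25 uM; actives (e.g. ≥30% inhibition) retested as singleton concentration-response, top concentration 50 uM.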

Assay [5] is described as follows: CCTE_Deisenroth_AIME_384WELL_CTox_Inactive: Cytotoxicity Assessment (CTOX) in CCTE's 384-well Estrogen Receptor Transactivation Assay without AIME metabolic competence (metabolism negative), Deisenroth Lab (AID 2284039; active means hit-call score of the fitted dose curve at least 0.9, where 1 is the maximum;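 further: cell viability via live-cell protease substrate cleaved to fluorescent probe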). An outline of the steps: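 Fluorescent protease-substrate viability readout after 24 h exposure of VM7Luc4E2 cells to conditioned medium. Chemicals (0.002–200 uM) first sat 2 h over alginate-water beads, no S9. Data fitted bidirectionally, loss of signal meaning viability loss.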

In assay [6] the target is Bile acid receptor (Homo sapiens) (UniProt Q96RI1). Nature of the assay: OT_FXR_FXRSRC1_1440: Odyssey Thera (OT) 24-hour HEK293T Protein-Complementation Assay for Farnesoid X receptor/SRC-1 Co-activator (AID 2283384; active means hit-call score of the fitted dose curve at least 0.9, where 1 is the maximum). In short, it runs like this: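 HEK293T cells were dosed with compound and read 24 h later by fluorescence intensity from protein-fragment complementation reporting FXR/SRC-1 co-activator interaction. Gain of signal was fitted relative to DMSO negative control as baseline.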

The subject of assay [7] is SERPINA7 (gene 6906). Nature of the assay: CCTE_GLTED_hTBG: CCTE's human Thyroxine-binding Globulin (TBG) Inhibition Assay, Great Lakes Toxicology and Ecology Division (GLTED) Lab (AID 2284343; active means hit-call score of the fitted dose curve at least 0.9, where 1 is the maximum;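 further: active chemicals lower fluorescence versus DMSO baseline by displacing probe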). An outline of the steps:
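Cell-free binding assay in which human TBG is incubated with test chemical for 2 hours and displacement of the fluorescent probe ANSA is read at 380 nm excitation/475 nm emission. Activity is fitted against DMSO as the negative control.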

Read-out in assay [8]: Vascular cell adhesion molecule 1 (VCAM1), VCAM1 (gene 7412)
The experiment in a line: BSK_MyoF_VCAM1: BioMAP Diversity Plus: MyoF Assay for Vascular cell adhesion molecule 1 (VCAM1) Biomarker Activity (AID 2284231). The settings on record: primary human lung fibroblasts. An outline of the steps:
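Primary human lung fibroblasts were dosed with test chemical for 24 h, then cell-surface VCAM-1 was measured by ELISA. Activity was fitted in the positive direction against DMSO as negative control and baseline.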

Read-out in assay [9]: Collagen I, COL1A1 (gene 1277)
Nature of the assay: BSK_MyoF_CollagenI: BioMAP Diversity Plus: MyoF Assay for Collagen I Biomarker Activity (AID 2284238). The settings on record: primary human lung fibroblasts. In short, it runs like this: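 Human lung fibroblasts were exposed to test chemical for 24 h, then Collagen I was quantified by ELISA. Activity was fitted in the increasing direction against DMSO as the negative control and baseline.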

Read-out in assay [10]: Collagen III, COL3A1 (gene 1281)
The experiment in a line: BSK_MyoF_CollagenIII: BioMAP Diversity Plus: MyoF Assay for Collagen III Biomarker Activity (AID 2284239). The settings on record: primary human lung fibroblasts. In short, it runs like this:
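Human lung fibroblasts were dosed with chemicals and, 24 hours later, collagen III was measured by ELISA. Activity was fitted in the positive direction against the DMSO negative-control baseline.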

Read-out in assay [11]: Interleukin 17F (IL17F), IL17F (gene 112744)
Nature of the assay: BSK_BT_xIL17F: BioMAP Diversity Plus: BT Assay for Interleukin 17F (IL17F) Biomarker Activity (AID 2284243). Particulars: primary human B cells with PBMC. An outline of the steps: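 B cell/PBMC co-culture (human primary), 24 h compound exposure; sIL-17F by Luminex xMAP; gain-of-signal fit vs DMSO baseline.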

Read-out in assay [12]: Actin alpha 1 (ACTA1), ACTA1 (gene 58)
The experiment in a line: BSK_MyoF_ACTA1: BioMAP Diversity Plus: MyoF Assay for Actin alpha 1 (ACTA1) Biomarker Activity (AID 2284244). Particulars: primary human lung fibroblasts. In short, it runs like this: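 Human lung fibroblasts (MyoF system) dosed with test chemical for 24 h; α-SMA measured by ELISA. Gain of signal fitted relative to DMSO negative control as baseline.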

Read-out in assay [13]: Basic fibroblast growth factor (bFGF), FGF2 (gene 2247)
Nature of the assay: BSK_MyoF_bFGF: BioMAP Diversity Plus: MyoF Assay for Basic fibroblast growth factor (bFGF) Biomarker Activity (AID 2284246). The settings on record: primary human lung fibroblasts. In short, it runs like this:
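Human lung fibroblasts were dosed with chemicals and bFGF was quantified by ELISA 24 h later. Activity was fitted in the gain-of-signal direction relative to DMSO as negative control and baseline. Parallel SRB total-protein staining tracked overt cytotoxicity.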

Read-out in assay [14]: Collagen IV, COL4A1 (gene 1282)
Nature of the assay: BSK_MyoF_CollagenIV: BioMAP Diversity Plus: MyoF Assay for Collagen IV Biomarker Activity (AID 2284247). Particulars: primary human lung fibroblasts. In short, it runs like this:
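Primary human lung fibroblasts were exposed to test chemicals and sampled 24 h after dosing. Collagen IV levels were measured by ELISA and fitted in the positive direction against DMSO as negative control and baseline.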

Read-out in assay [15]: Plasminogen activator inhibitor-1 (PAI1), SERPINE1 (gene 5054)
The experiment in a line: BSK_MyoF_PAI1: BioMAP Diversity Plus: MyoF Assay for Plasminogen activator inhibitor-1 (PAI1) Biomarker Activity (AID 2284256).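 Further: PAI-1 protein level measured by ELISA in fibroblast cultures; PAI-1 read 24 h after compound addition.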 Particulars: primary human lung fibroblasts. An outline of the steps:
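ELISA read-out of PAI-1 from primary human lung fibroblast cultures 24 h after dosing; gain-of-signal fit versus DMSO control.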

Read-out in assay [16]: Interleukin-8 (IL8), CXCL8 (gene 3576)
Nature of the assay: BSK_MyoF_IL8: BioMAP Diversity Plus: MyoF Assay for Interleukin-8 (IL8) Biomarker Activity (AID 2284261). The settings on record: primary human lung fibroblasts. An outline of the steps:
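ELISA read-out of IL-8 from primary human lung fibroblasts, 24 h post-dose; positive-direction curve fitting relative to DMSO vehicle baseline.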

Read-out in assay [17]: Matrix Metallopeptidase 1 (MMP1), MMP1 (gene 4312)
Nature of the assay: BSK_MyoF_MMP1: BioMAP Diversity Plus: MyoF Assay for Matrix Metallopeptidase 1 (MMP1) Biomarker Activity (AID 2284268). Particulars: primary human lung fibroblasts. In short, it runs like this: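 ELISA readout of MMP1 in primary human lung fibroblast cultures, 24 h post-dosing. Gain of signal versus DMSO vehicle control defines activity. Parallel SRB staining (0.1% after 10% TCA fixation, 560 nm) flags overt cytotoxicity.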

Read-out in assay [18]: TIMP metallopeptidase inhibitor 1 (TIMP1), TIMP1 (gene 7076)
Nature of the assay: BSK_MyoF_TIMP1: BioMAP Diversity Plus: MyoF Assay for TIMP metallopeptidase inhibitor 1 (TIMP1) Biomarker Activity (AID 2284269). Particulars: primary human lung fibroblasts. In short, it runs like this: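 ELISA read-out of TIMP-1 from primary human lung fibroblast cultures 24 h after compound dosing; gain of signal relative to DMSO vehicle baseline defines activity.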

Assay [19] can be described thus: CCTE_Padilla_ZF_Score.General: CCTE's 144 Hour Post-fertilization zebrafish Assay Score for General Malformation, Padilla Lab (AID 2284411). In short, it runs like this: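 Wild-type zebrafish embryos were plated singly at 6-8 hpf in 10% Hanks' and exposed in sealed wells at 26C until rinsed on 5 dpf. At 6 dpf two blinded assessors scored mortality, hatching and malformations by stereomicroscopy; gain-of-signal versus DMSO.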

Assay [20] is described as follows: CCTE_Harrill_HTTr_CellCount_MCF7: CCTE's Cell Proliferation Assessment for the High-Throughput Transcriptomics (HTTr) Platform, Harrill Lab (AID 2284012; active means hit-call score of the fitted dose curve at least 0.9, where 1 is the maximum;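 further: cells exposed to compound for six hours; intended direction is loss of nuclei count meaning fewer cells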). In short, it runs like this: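 MCF-7 cells were exposed for 6 h to an eight-point dilution series; Hoechst-labeled nuclei were counted by high content imaging. Curves were fitted bidirectionally against DMSO as negative control and baseline, with signal loss indicating reduced cell count.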

Molecules are shown by their SMILES. Records with an inconclusive call do not appear. Active and inactive are the calls of the source. How the source made its calls, unless noted: active means hit-call score of the fitted dose curve at least 0.9, where 1 is the maximum; inactive means score below 0.9.

Sequence of human Phosphodiesterase 10 (PDE10), PDE10A (gene 10846) (Q9Y233 whole entry, looked up): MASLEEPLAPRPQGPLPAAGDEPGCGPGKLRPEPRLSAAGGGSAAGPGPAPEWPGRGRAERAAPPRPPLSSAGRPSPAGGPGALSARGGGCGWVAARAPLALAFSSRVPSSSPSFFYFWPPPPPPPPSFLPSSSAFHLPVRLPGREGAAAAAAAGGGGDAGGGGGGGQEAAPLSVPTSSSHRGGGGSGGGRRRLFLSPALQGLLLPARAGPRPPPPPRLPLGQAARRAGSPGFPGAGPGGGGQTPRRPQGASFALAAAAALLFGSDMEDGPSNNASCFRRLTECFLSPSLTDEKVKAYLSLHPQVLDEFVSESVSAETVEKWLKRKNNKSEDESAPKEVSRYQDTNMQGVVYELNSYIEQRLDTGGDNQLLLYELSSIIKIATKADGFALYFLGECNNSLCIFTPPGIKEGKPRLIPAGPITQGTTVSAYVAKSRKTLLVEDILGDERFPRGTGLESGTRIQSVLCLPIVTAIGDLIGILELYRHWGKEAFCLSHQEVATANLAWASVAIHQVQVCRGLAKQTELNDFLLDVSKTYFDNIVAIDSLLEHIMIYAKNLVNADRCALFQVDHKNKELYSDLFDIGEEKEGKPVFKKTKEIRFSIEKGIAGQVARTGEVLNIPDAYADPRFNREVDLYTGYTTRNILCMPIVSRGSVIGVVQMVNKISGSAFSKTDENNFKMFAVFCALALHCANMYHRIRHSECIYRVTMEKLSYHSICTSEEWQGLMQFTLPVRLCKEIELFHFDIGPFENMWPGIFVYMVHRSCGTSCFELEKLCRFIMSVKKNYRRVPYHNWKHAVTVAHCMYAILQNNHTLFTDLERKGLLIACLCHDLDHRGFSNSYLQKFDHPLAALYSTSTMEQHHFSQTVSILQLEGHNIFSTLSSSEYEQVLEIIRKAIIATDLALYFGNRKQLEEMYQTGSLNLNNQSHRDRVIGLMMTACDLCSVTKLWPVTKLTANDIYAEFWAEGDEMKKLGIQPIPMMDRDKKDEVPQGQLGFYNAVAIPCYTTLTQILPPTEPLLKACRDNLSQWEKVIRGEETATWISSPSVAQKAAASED

`O=C(OCc1ccccc1)c1ccccc1`: the compound was classed as inactive in [1] and in assay [2]. In addition, the AC50 in assay [3] was 20.7 µM (active).
Take `CC(=O)CCc1ccccc1`: the call in [4] was inactive.
On to `CCC(C)(CCC(C)C)C(=O)O` (centres undefined), for which the compound was classed as inactive in [5].
Regarding `O=C(Oc1ccccc1)c1ccccc1`, the AC50 was 45.2 µM (active) in assay [1], 8.47 µM (active) in assay [7] and 24.2 µM (active) in assay [3]. In assay [6], the outcome was inactive.
For `Sc1nc2ccccc2s1`, the compound was called inactive in assay [6], in assay [8], in [9], in assay [10], in [11] and in assay [12]. The result in assay [13], in assay [14], in assay [15], in assay [16], in assay [17] and in assay [18] was inactive. Moreover, the AC50 in assay [7] was 50 µM (active); in assay [19], 5.5 µM (active); in [3], 9.1 µM (active).
As for `CCC(C)=NO`, the outcome in assay [20] and in assay [5] was inactive.
On to `O=C(O)Cc1c[nH]c2ccccc12`, for which the result in assay [20] was inactive.
Turning to `CCCCCCC(O)CCCCCCCCCCC(=O)OC` (centres undefined), the result in assay [8], in [9], in assay [10], in [11], in assay [12] and in assay [13] was inactive. Further, the outcome in assay [14], in [15], in assay [16], in assay [17] and in assay [18] was inactive.
Turning to `O=C(CC(C(=O)OC1CCCCC1)S(=O)(=O)O)OC1CCCCC1` (centres undefined), the call in [6] and in assay [5] was inactive.
For the compound `COC(=O)/C=C\C(=O)OC`, the call in assay [4], in assay [8], in assay [9], in assay [10], in assay [12] and in assay [13] was inactive. Further, the result in assay [14], in assay [15], in [16], in [17] and in assay [18] was inactive. The AC50 in assay [11] was 20 µM (active).
Take `COC(=O)[C@]1(C)CCC[C@@]2(C)[C@H]1CC=C1C=C(C(C)C)CC[C@@H]12`: the AC50 was 12.7 µM (active) in [1] and 12.8 µM (active) in assay [6]. The outcome in assay [2] and in assay [5] was inactive.
`O=C(C(=O)c1ccccc1)c1ccccc1`: the outcome in assay [8], in assay [9], in [10], in assay [11], in assay [12] and in assay [13] was inactive. The result in [15], in [16], in assay [17] and in assay [18] was inactive. For the same compound, the AC50 in [14] is 0.913 µM (active).
Take `CCC(C)NC(N)=O` (centres undefined): in assay [4], the compound was classed as inactive.
For `CCCCOC(=O)COc1ccc(Cl)cc1Cl`, the compound was classed as inactive in assay [1] and in [5]. Besides, the AC50 in [7] is 9.59 µM (active).
For `CCCCCCCCCC/C=C/C1CC(=O)OC1=O` (centres undefined), the outcome in [8], in assay [9], in assay [10], in assay [11], in [12] and in assay [13] was inactive. For the same compound, the outcome in [14], in assay [15], in [16], in assay [17] and in assay [18] was inactive.
Consider `O=C1NC(=O)C2CC=CCC12` (centres undefined), for which the result in assay [6] was inactive.
On to `CCCCCC1CCCC(=O)O1` (centres undefined), for which, in assay [4], the result was inactive.
For `c1ccc(CNc2ncnc3nc[nH]c23)cc1`, the result in [6] was inactive.
For the compound `CC(=O)OC(C)(C)Cc1ccccc1`, the result in [1], in [6] and in [5] was inactive.
With `CCCCCC[C@@H](O)C/C=C\CCCCCCCC(=O)O`, the AC50 in [1] was 74.3 µM (active); in assay [7], 41.4 µM (active); in assay [3], 10.8 µM (active). Moreover, the result in assay [6], in assay [2] and in [20] was inactive.
As to `Clc1ccccn1`, the call in assay [20] was inactive.
Take `Cc1cc2nc3c(=O)[nH]c(=O)nc-3n(C[C@H](O)[C@H](O)[C@H](O)CO)c2cc1C`: the AC50 in assay [1] is 37.3 µM (active); in assay [6], 52.7 µM (active); in assay [2], 25.8 µM (active).
For the compound `NCc1ccccc1`, in [20], the compound was classed as inactive.
